# Assay results reported in PubChem BioAssay.
# Results filed as inconclusive are left out. Active and inactive are the calls of the source. Unless noted, how the calls were made is not given here.
# Columns and labels:
# [1] = enhancers of glutamate uptake in motor neurons, MN-1 cell line (AID 1612); conditions: MN-1 motor neuron cells, stronger effect = higher value;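 further: tested at 1 µM final; 0% = mean of DMSO vehicle wells on each plate; positive means more glutamate uptake than control and negative means less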
# [2] = reducers of polyQ inclusions in PC12 cells, cell-based, NGF-treated PC12, GFPQ80 (AID 1614); conditions: PC12 NGF-treated GFP-polyQ80 inclusion reduction;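 further: lower means fewer inclusions and 0 means no inclusions at all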
# [3] = suppressors of polyglutamine aggregation in yeast, 75Q-TubH (AID 1616); conditions: S. cerevisiae 75Q-TubH polyglutamine aggregation suppression; stronger effect = higher value
# [4] = molecular target: ATP-dependent translocase ABCB1 (Homo sapiens) (UniProt P08183); assay: MDR1 (ABCB1) efflux transporter inhibition, cell-based (AID 377; in the data active means fluorescence slope change above about 50%); conditions: MDR1-expressing cells, fluorescent substrate accumulation slope; stronger effect = higher value; concentration not given here
# Sequence of ATP-dependent translocase ABCB1 (Homo sapiens) (P08183 whole entry, looked up): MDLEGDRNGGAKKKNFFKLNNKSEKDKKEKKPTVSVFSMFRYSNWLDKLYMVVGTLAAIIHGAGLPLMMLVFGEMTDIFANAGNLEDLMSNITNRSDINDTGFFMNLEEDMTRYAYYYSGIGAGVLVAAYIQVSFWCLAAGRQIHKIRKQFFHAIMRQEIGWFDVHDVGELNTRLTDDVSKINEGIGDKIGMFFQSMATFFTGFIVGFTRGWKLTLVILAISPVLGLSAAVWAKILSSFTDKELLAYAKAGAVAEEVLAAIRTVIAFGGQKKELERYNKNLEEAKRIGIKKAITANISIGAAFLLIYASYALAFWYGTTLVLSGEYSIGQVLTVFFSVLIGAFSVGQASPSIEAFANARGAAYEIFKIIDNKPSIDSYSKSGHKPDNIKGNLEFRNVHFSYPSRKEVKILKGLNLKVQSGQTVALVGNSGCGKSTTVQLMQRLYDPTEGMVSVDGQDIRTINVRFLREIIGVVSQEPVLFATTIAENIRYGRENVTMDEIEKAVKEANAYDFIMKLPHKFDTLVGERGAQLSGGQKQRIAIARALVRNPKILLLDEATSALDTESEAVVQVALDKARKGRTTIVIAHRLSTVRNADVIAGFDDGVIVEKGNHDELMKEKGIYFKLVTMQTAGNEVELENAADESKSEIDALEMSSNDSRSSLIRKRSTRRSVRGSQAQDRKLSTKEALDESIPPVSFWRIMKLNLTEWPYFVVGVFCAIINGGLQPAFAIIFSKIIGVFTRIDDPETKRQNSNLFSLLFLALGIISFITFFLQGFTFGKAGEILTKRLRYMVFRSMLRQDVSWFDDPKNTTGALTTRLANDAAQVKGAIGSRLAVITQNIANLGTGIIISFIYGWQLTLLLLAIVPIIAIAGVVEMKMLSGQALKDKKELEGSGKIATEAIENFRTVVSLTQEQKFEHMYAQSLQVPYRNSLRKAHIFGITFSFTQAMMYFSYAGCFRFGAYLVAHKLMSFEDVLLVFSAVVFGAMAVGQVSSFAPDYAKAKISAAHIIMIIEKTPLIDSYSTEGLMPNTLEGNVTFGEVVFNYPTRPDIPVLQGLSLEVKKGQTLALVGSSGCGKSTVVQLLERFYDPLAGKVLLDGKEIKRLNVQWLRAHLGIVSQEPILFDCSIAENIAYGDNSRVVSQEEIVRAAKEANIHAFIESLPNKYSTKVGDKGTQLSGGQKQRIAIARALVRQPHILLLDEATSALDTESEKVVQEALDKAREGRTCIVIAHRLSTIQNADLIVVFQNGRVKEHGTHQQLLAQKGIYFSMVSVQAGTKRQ
# [5] = inhibitors of Cryptococcus chitosan production, flow cytometry, Cibacron Brilliant Red staining (AID 1347148); conditions: Cryptococcus neoformans chitosan, stronger effect = lower value; at 10 µM unless noted;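 further: compound exposure lasted three days at 37 degrees C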
# [6] = protection against mutant huntingtin cytotoxicity, PC12 cells, LDH release (AID 1610); conditions: PC12 mutant huntingtin toxicity, final LDH at 4 uM, stronger effect = lower value
smiles,measurement,setting,value
CC(Cc1ccc(O)c(O)c1)(NN)C(=O)O (centres undefined),glutamate uptake change,[1],6.68%
same,inclusion score,[2],2
same,aggregation suppression score,[3],1.15
CCN(CC)CC#CCOC(=O)C(O)(c1ccccc1)C1CCCCC1 (centres undefined),fluorescence slope change,[4],225% (active)
Cc1c(C(=O)NN2CCCCC2)nn(-c2ccc(Cl)cc2Cl)c1-c1ccc(I)cc1,fold fluorescence,[5],6.03 (inactive)
CC(C)C[C@H](NC(=O)[C@@H](O)[C@H](N)Cc1ccccc1)C(=O)O,fold fluorescence,[5],3.88 [at 162.1 µM] (inactive)
O=C(c1ccc(OCCN2CCCCC2)cc1)c1c(-c2ccc(O)cc2)sc2cc(O)ccc12,fluorescence slope change,[4],82.4% (active)
CC(C)(S)C(N)C(=O)O (centres undefined),glutamate uptake change,[1],-17.3%
same,inclusion score,[2],2
same,aggregation suppression score,[3],1.65
CC[C@H]1OC(=O)[C@H](C)[C@@H](O[C@H]2C[C@@](C)(OC)[C@@H](O)[C@H](C)O2)[C@H](C)[C@@H](O[C@@H]2O[C@H](C)C[C@H](N(C)C)[C@H]2O)[C@](C)(O)C[C@@H](C)CN(C)[C@H](C)[C@@H](O)[C@]1(C)O,normalised LDH release,[6],0.795
same,glutamate uptake change,[1],5.3%
same,inclusion score,[2],3
same,aggregation suppression score,[3],0.581
Cc1cccc(CCN2CCC(C(=O)c3ccc(NS(C)(=O)=O)cc3)CC2)n1,fold fluorescence,[5],4.01 [at 124.5 µM] (inactive)
CN1CCC[C@H]1c1cccnc1,glutamate uptake change,[1],15.4%
same,inclusion score,[2],2
same,aggregation suppression score,[3],1.26
NC(Cc1cc(I)c(Oc2ccc(O)c(I)c2)c(I)c1)C(=O)O (centres undefined),glutamate uptake change,[1],-8.22%
same,aggregation suppression score,[3],0.825
O=C1C(c2c(O)[nH]c3ccccc23)=Nc2ccccc21,fold fluorescence,[5],3.17 [at 190.6 µM] (inactive)
CCC[C@@H]1C[C@@H](C(=O)N[C@H]([C@@H](C)O)[C@H]2O[C@H](SC)[C@H](O)[C@@H](O)C2O)N(C)C1 (some centres undefined),fluorescence slope change,[4],65% (active)
CN1C2CCC1CC(OC(c1ccccc1)c1ccccc1)C2 (centres undefined),glutamate uptake change,[1],-4.45%
same,aggregation suppression score,[3],1.04
